Screening data from PubChem BioAssay.
Hits are enriched below; roughly 2.4% of the tested compounds scored in any of these assays.
CHO-K1 Ca ag = M1 agonist counterscreen hit in parental CHO-K1 cells. AID 602248. Fluo-8 calcium fluorescence; scaled to maximal ATP response, vehicle zero. activation, % at 3 µM. 360,000 compounds, 0.48% hits; in the data active = activation above about 15%;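 also: untransfected CHO-K1 host cells lacking M1 receptor as counterscreen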
CHRM1 antagonist = blocks human M1 muscarinic receptor; P11229; CHO-K1 hM1, Fluo-8 calcium fluorescence, ACh EC80 antagonist; inhibition, % at 3 µM; 360,000 compounds, 1.3% hits;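 active = percent inhibition above its own plate's cutoff, namely the mean of that plate's compound wells plus 3 SD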;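 also: peak over basal fluorescence ratio during 140 s after agonist addition; 0% = ACh EC80 plus DMSO and 100% = DMSO alone without agonist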
Target sequence (P11229 whole entry, looked up): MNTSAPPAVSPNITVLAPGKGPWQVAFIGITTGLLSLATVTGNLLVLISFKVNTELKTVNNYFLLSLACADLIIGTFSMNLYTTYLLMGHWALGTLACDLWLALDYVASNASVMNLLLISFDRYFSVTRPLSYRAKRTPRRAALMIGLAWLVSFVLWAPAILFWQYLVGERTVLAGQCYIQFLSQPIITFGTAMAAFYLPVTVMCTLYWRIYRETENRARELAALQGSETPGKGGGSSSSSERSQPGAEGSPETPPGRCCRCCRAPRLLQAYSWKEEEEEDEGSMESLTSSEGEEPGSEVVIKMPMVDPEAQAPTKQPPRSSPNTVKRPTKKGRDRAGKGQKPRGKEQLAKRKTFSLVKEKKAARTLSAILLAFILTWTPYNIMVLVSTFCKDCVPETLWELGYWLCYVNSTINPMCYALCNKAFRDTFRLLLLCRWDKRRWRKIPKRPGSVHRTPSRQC
CHO-K1 Ca PAM = M1 PAM counterscreen hit in parental CHO-K1 cells; activation, % at 3 µM; 360,000 compounds, 0.02% hits; AID 602247; ATP EC20, Fluo-8 calcium fluorescence; 0% at ATP EC20, 100% at ATP max;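 active = activation above the run cutoff, the mean activation of all test compounds plus 3 SD, cut at about 40% in these data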;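 also: peak over basal fluorescence ratio in a 140 s read after ATP addition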
M1 PAM = human CHRM1 positive allosteric modulation. activation, % at 3 µM. CHO-K1 hM1, Fluo-8 calcium fluorescence, ACh EC20; 0% = ACh EC20, 100% = maximal ACh. P11229. AID 588819. 360,000 compounds, 0.088% hits; in the data active = activation above about 19%, passing the limit was not always enough
CHO-K1 Ca antag = nonselective inhibitor or artifact in parental CHO-K1 cells | ATP-induced calcium, Fluo-8 fluorescence | inhibition, % at 3 µM | 360,000 compounds, 0.6% hits | AID 602250;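 active = inhibition above a per-plate cutoff, the plate's mean sample inhibition plus 3 SD, cut at about 24% in these data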;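 also: 0% = DMSO plus EC80 ATP and 100% = DMSO alone without ATP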
CHRM1 agonist = human M1 muscarinic receptor agonism | 360,000 compounds, 0.33% hits | activation, % at 3 µM | P11229 | CHO-K1 hM1, Fluo-8 calcium fluorescence, agonist mode; 0% DMSO, 100% acetylcholine EC100;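 active = activation above the run's mean compound activation plus 3 SD, cut at about 16% in these data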;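 also: peak over basal fluorescence ratio within a 140 s kinetic read after compound addition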
Starred values were filed as active, the others as inactive.

For CCOc1ccc(C2=CC(=O)C[C@H](c3ccc(OC)cc3)C2)cc1 the results were CHO-K1 Ca ag 0, CHRM1 antagonist -3, CHO-K1 Ca PAM 6, M1 PAM -1, CHO-K1 Ca antag -12 and CHRM1 agonist -8.
For CCCn1c(SCC(=O)N2N=C3/C(=C/c4ccc(OC)cc4)CCCC3C2c2ccc(OC)cc2)n[nH]c1=O (stereo not given) the results were CHO-K1 Ca ag 24*, CHRM1 antagonist 21, CHO-K1 Ca PAM 16, M1 PAM -1, CHO-K1 Ca antag 10 and CHRM1 agonist 9.
For COc1ccc(C(CNC(=O)c2cccc(NS(=O)(=O)c3ccccc3)c2)N(C)C)cc1 (stereo not given) the results were CHO-K1 Ca ag 0, CHRM1 antagonist 48*, CHO-K1 Ca PAM 8, M1 PAM -20, CHO-K1 Ca antag -3 and CHRM1 agonist -6.
For CN1CCN(C(=O)N(c2ccccc2)c2ccccc2)CC1 the results were CHO-K1 Ca ag 1, CHRM1 antagonist 24, CHO-K1 Ca PAM 14, M1 PAM -14, CHO-K1 Ca antag -10 and CHRM1 agonist -8.
Cc1cccc(S(=O)(=O)NC(=O)C2(C)CCN2C(=O)c2c(C)noc2C)c1 (stereo not given) was read as CHO-K1 Ca ag 0, CHRM1 antagonist -18, CHO-K1 Ca PAM 17, M1 PAM 15, CHO-K1 Ca antag -8 and CHRM1 agonist 1.
`O=C(NCC(c1ccco1)N1CCCCC1)c1ccc(COc2ccc(Cl)cc2)cc1` (stereo not given) gave CHO-K1 Ca ag 2, CHRM1 antagonist 80*, CHO-K1 Ca PAM 22, M1 PAM -26, CHO-K1 Ca antag -4 and CHRM1 agonist -5.
For CN(C)S(=O)(=O)c1cccc(NC(=O)c2cccc(S(=O)(=O)N3CCCCCC3)c2)c1 the results were CHO-K1 Ca ag 8, CHRM1 antagonist 33*, CHO-K1 Ca PAM -20, M1 PAM -21, CHO-K1 Ca antag 6 and CHRM1 agonist -4.
CCOC(=O)C(Cc1ccc(NC(=O)/C(=C/c2ccc(OC(C)=O)cc2)NC(C)=O)cc1)N1C(=O)c2ccccc2C1=O (stereo not given) was read as CHO-K1 Ca ag 4, CHRM1 antagonist 27*, CHO-K1 Ca PAM 7, M1 PAM -7, CHO-K1 Ca antag 8 and CHRM1 agonist -2.
Cc1cccc(C)c1C(O)c1ncc(-c2cccc(F)c2)[nH]1 (stereo not given) was read as CHO-K1 Ca ag 1, CHRM1 antagonist -11, CHO-K1 Ca PAM 9, M1 PAM 7, CHO-K1 Ca antag -9 and CHRM1 agonist -3.
For CCc1nc2ccc(C(=O)NCCOc3ccc(OC)cc3)cn2c1N(CCC(C)C)CCN(C)C the results were CHO-K1 Ca ag 3, CHRM1 antagonist 11, CHO-K1 Ca PAM 31, M1 PAM -8, CHO-K1 Ca antag -12 and CHRM1 agonist 34*.
Cc1ccc(C)c(NC(=O)C(c2ccccc2)N2CCN(CC(=O)N3CCOCC3)CC2)c1 (stereo not given) was read as CHO-K1 Ca ag 2, CHRM1 antagonist -5, CHO-K1 Ca PAM 21, M1 PAM 7, CHO-K1 Ca antag -14 and CHRM1 agonist -1.
CCOC(=O)Cc1ccc(Nc2nc(NCCOC)nc3ccsc23)cc1 was read as CHO-K1 Ca ag 5, CHRM1 antagonist 42*, CHO-K1 Ca PAM -11, M1 PAM -30, CHO-K1 Ca antag -2 and CHRM1 agonist -5.
For O=C(CSc1n[nH]c(-c2ccccc2)n1)N1CCOCC1 the results were CHO-K1 Ca ag 2, CHRM1 antagonist -10, CHO-K1 Ca PAM 3, M1 PAM 6, CHO-K1 Ca antag -18 and CHRM1 agonist -2.
`S=c1[nH]nc(CCc2ccccc2)n1Cc1ccccc1` gave CHO-K1 Ca ag 1, CHRM1 antagonist 25, CHO-K1 Ca PAM 18, M1 PAM -19, CHO-K1 Ca antag -7 and CHRM1 agonist -6.
For COc1ccc(S(=O)(=O)NCC2CCCN(C(=O)CCSC)C2)cc1 (stereo not given) the results were CHO-K1 Ca ag 0, CHRM1 antagonist -2, CHO-K1 Ca PAM -14, M1 PAM 0, CHO-K1 Ca antag 6 and CHRM1 agonist -3.
For Cc1ccc(NC(=O)CSC(C)C(=O)OCc2cc(=O)oc3cc(O)ccc23)cc1 (stereo not given) the results were CHO-K1 Ca ag 6, CHRM1 antagonist -2, CHO-K1 Ca PAM 6, M1 PAM -3, CHO-K1 Ca antag -6 and CHRM1 agonist -3.
CSc1ccc(OC2(C)CCN(Cc3ccccc3)C2)cc1 (stereo not given) was read as CHO-K1 Ca ag 0, CHRM1 antagonist 28*, CHO-K1 Ca PAM -12, M1 PAM -22, CHO-K1 Ca antag -1 and CHRM1 agonist -8.
COc1ccc(NC(=O)C2CCCCN2S(=O)(=O)c2ccc(F)cc2)c(OC)c1 (stereo not given) was read as CHO-K1 Ca ag 0, CHRM1 antagonist -3, CHO-K1 Ca PAM -4, M1 PAM 9, CHO-K1 Ca antag 27* and CHRM1 agonist -2.
COc1cc(OC)cc(C(=O)NC(C(=O)NCc2ccccn2)C(C)C)c1 (stereo not given) was read as CHO-K1 Ca ag 0, CHRM1 antagonist 78*, CHO-K1 Ca PAM -14, M1 PAM -29, CHO-K1 Ca antag 11 and CHRM1 agonist -9.
For Cc1nccn1CCc1n[nH]c(=S)n1Cc1ccccc1 the results were CHO-K1 Ca ag 1, CHRM1 antagonist 60*, CHO-K1 Ca PAM 14, M1 PAM -21, CHO-K1 Ca antag -4 and CHRM1 agonist -5.
`Cc1ccc2nc(N(CCCN(C)C)C(=O)c3ccc(S(=O)(=O)N4CCCCCC4)cc3)sc2c1` gave CHO-K1 Ca ag 7, CHRM1 antagonist 4, CHO-K1 Ca PAM -3, M1 PAM 0, CHO-K1 Ca antag 7 and CHRM1 agonist -4.
Screening O=S(=O)(c1cccc(COc2ccc(Cl)cc2Cl)c1)N1CCOCC1 returned CHO-K1 Ca ag 3, CHRM1 antagonist -12, CHO-K1 Ca PAM 11, M1 PAM 6, CHO-K1 Ca antag -7 and CHRM1 agonist -2.
For O=C1CCN(CC2CCCCC2)C=C1C(=O)c1ccccc1 the results were CHO-K1 Ca ag 0, CHRM1 antagonist 22, CHO-K1 Ca PAM -8, M1 PAM -13, CHO-K1 Ca antag 13 and CHRM1 agonist 0.
For CCN(c1ccccc1)S(=O)(=O)c1ccc(C(=O)NCC(c2cccs2)N(C)C)cc1 (stereo not given) the results were CHO-K1 Ca ag 7, CHRM1 antagonist 36*, CHO-K1 Ca PAM 11, M1 PAM -24, CHO-K1 Ca antag -10 and CHRM1 agonist -5.
Screening Cc1c(Br)c([N+](=O)[O-])nn1C(C)C(=O)NCc1ccco1 (stereo not given) returned CHO-K1 Ca ag 0, CHRM1 antagonist 3, CHO-K1 Ca PAM 5, M1 PAM 6, CHO-K1 Ca antag -2 and CHRM1 agonist -8.
`COc1cc(NC(=O)Nc2cccc([N+](=O)[O-])c2)cc(OC)c1` gave CHO-K1 Ca ag 15*, CHRM1 antagonist 9, CHO-K1 Ca PAM -7, M1 PAM -13, CHO-K1 Ca antag 10 and CHRM1 agonist 2.
